The full list was thinned out, with hits kept by preference.
KDM5B inhibitor: Primary screen for KDM5B Histone Demethylases FDH-coupled qHTS | Potency, µM (series often up to 57.7 µM), hits mostly inhibitors | AID 1347165, 2019 | Lysine-specific demethylase 5B (Homo sapiens), Q9UGL1 | KDM5B demethylase, FDH-coupled NADH fluorescence (FDH is formaldehyde dehydrogenase) | 220,000 compounds, 2.6% hits; active = well fitted inhibition curve with a large enough effect; also: 0% is about no effect; nearly all actives have a fitted effect of over 70% in size
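KDM5BΔAP (200 nM final) in 50 mM HEPES pH 7.5, 0.01% Tween-20 was preincubated 10 min at RT with compound over a concentration range. Substrate mix (H3K4me3 12.5 µM, α-KG 25 µM, Fe²⁺, ascorbate, NAD⁺, FDH) was added, and NADH fluorescence change over 30 min gave dose-response curves.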
The depositor's hits bear a star; i = inactive. Potency is read from the fitted curve at half-maximal effect.

SMILES | KDM5B inhibitor
O=C(NCc1cccs1)c1nc(-c2ccsc2)c2ccccn12 | 40µM*
CC(C)NC(=O)N[C@H]1CCN2C(=O)c3cc(-c4ccccc4)ccc3NC(=O)[C@H]12 | i
COc1cc2c(cc1OC)CN(Cc1cc(=O)c(OCc3c(F)cccc3Cl)co1)CC2 | i
O=C(Nc1nc2ccccc2[nH]1)c1ccc[n+]([O-])c1 | i
CCOC(=O)c1cc(NC(=O)c2ccc(-c3cc4ccccc4oc3=O)cc2)ccc1N1CCOCC1 | i
CCCCCCNC(=S)Nc1cccc(Cl)c1 | i
Cc1ccccc1C(=O)N1CCC(N2CCCCCC2=O)CC1 | 20µM*
Cc1ccc(CN2CC3(COCC2=O)CN(c2cnccn2)C3)cc1C | i
CN1C(=O)c2ccc(NC(=O)Cn3nc4c(cc3=O)CCCC4)cc2C1=O | 28µM*
CN1CCN(c2nccc3c(=O)cc(N(C)C4CCOCC4)oc23)CC1 | 40µM*
CC1=C2C(=O)CC(c3ccc(F)cc3)CC2=Nc2ccccc2N1 (centres undefined) | i
FC(F)(F)c1ccccc1N/N=C/c1ccc(Br)cc1 | i
CN(C)CCNC(=O)C(C)(C)Oc1nn(CC2CCOCC2)c2ccccc12 | 32µM*
O=c1c2nc(-c3cccc(O)c3)ccc2ncn1-c1ccccc1 | i
COc1cccc([S+](=O)([O-])N2CCC3(CC2)NC(=O)c2ccccc2O3)c1 | i
O=C(CCS(=O)(=O)c1cccc2nsnc12)N1CCN(c2cccc(Cl)c2)CC1 | i
O=C(N[C@H]1CCN2C(=O)c3ccccc3NC(=O)[C@H]12)c1cccc(F)c1 | i
O=C(NCC1CN(C(=O)Cc2cccc(C(F)(F)F)c2)CC12CN(c1ccccc1)C2)Nc1ccccc1 (centres undefined) | i
Cc1cc(Cl)ccc1-n1ncc2c(NCC3CCCO3)ncnc21 (centres undefined) | i
O=C(c1ccc(Cl)cc1)N1CC2(CCCN2Cc2cccnc2)Cc2ccccc21 (centres undefined) | i
COc1cc(-c2cc3c(nc2-c2ccccc2)nc(C(=O)NCCN(C)C)n3C)ccn1 | i
CC(=O)c1sc(Nc2cccc(C)c2C)nc1C | i
NCCCN1C(=O)CC[C@H]2CN(C(=O)c3cnn4ccccc34)CC[C@H]21 | 22µM*
Cn1cccc(C(=O)N2CCC3(CC2)CN(CCOc2ccccc2)C(=O)O3)c1=O | i
Cc1cc(-c2cc(-c3ccc(F)cc3)nc3c(C)noc23)ccn1 | i
SMILES | KDM5B inhibitor
COc1ccc2[nH]c3c(c2c1)CCNC31CCN(C(=O)C2CC=CC2)CC1 | 22µM*
CCCc1ccc(S(=O)(=O)N2CCN(C(=O)NCC3CN(CC(C)C)CCO3)CC2)cc1 (centres undefined) | i
O=C(Nc1ccc(-c2nnc3n2CCCC3)cc1)C1CCC1 | i
COc1ccc(C(=O)COc2ccc(C#N)cc2OC)cc1F | i
CSc1nc2c(c(=O)[nH]c(=O)n2C)n1Cc1cccc(C)c1 | i
COc1ccc(OC)c(CNC(=O)c2ccc3noc(-c4ccc(C)cc4)c3c2)c1 | i
O=C1NCCCCCCN(C(=O)c2ccoc2)[C@H]2C[C@H](C(=O)N3CCc4ccccc4C3)C[C@@H]12 | i
CC(=O)c1ccc(C(=O)OC(C)C(=O)c2ccc(C)cc2)s1 (centres undefined) | i
O=C(c1ccc(-c2ccc(N3CCCCC3)nc2)cc1)N1CCCC1 | 28µM*
COc1ccc(N(CC(=O)N2CCN(Cc3ccccc3)CC2)S(=O)(=O)c2ccc(F)cc2)cc1 | i
CCc1ccc(/C=N/NC(=O)c2cccs2)cc1 | i
COC(=O)CNC(=O)c1cc(-c2ccccn2)nc2ccccc12 | i
O=C(NC[C@H]1OC[C@@H](N(Cc2ccccn2)Cc2ccccn2)[C@@H]1O)C1CC1 | i
CCC(=O)NCc1csc(-c2cccs2)n1 | i
CC(C)CCN1CC2(Cc3ccccc3C(=O)N2)C1 | i
CC1=C[C@@H](CO)[C@H](C(C)C)C[C@H]1Cc1nnc(C(C)(C)C)o1 | i
O=C(CCSc1nc(Cl)nc2nc[nH]c12)NCCc1ccc(O)cc1 | i
Cc1cc(N2CCOCC2)nc(Nc2ccc(NC(=O)c3ccccc3)cc2)n1 | i
CCOC(=O)c1cc(OC(=O)c2cc(OC)cc(OC)c2)n(-c2ccccc2)n1 | i
O=C(C[C@@H]1CCNC[C@@H]1Cc1cc(-c2ccc(F)cc2)on1)Nc1nccs1 | i
CCOC(C)C(=O)NCCSCc1cccs1 (centres undefined) | i
CCn1ccnc1CN(C)c1nccc(-c2ccc(C)nc2C)n1 | 22µM*
N#C/C(=C/c1ccc(OCc2ccc3ccccc3c2)cc1)c1nc2ccccc2[nH]1 | i
Cc1ccc(-c2nccc3c(=O)cc(N4CCN(C)CC4)oc23)cc1 | 40µM*
CCN1C(=O)CCc2cc(NS(=O)(=O)Cc3ccccc3)ccc21 | i
SMILES | KDM5B inhibitor
CC1(C)O[C@H]2[C@@H](O1)[C@@H](C(=O)Oc1ccc3ccccc3c1)O[C@@H]1OC(C)(C)O[C@@H]12 | i
O=C(Nc1ccccc1)Nc1nnc(C2CCCC2)s1 | i
CC(C)N(C)CC1CCN(C(=O)Nc2cccc(Cl)c2)CC1 | i
Cc1nn2c(c1-c1ccccc1-c1ccccc1)N(CCC(C)C)CCC2 | 6.3µM*
N#Cc1cccc(-c2cn3c(n2)N(C(=O)c2ccccc2)CCC3)c1 | 20µM*
Cc1cccc(-c2noc([C@@H]3Cc4nc[nH]c4CN3C(=O)c3ccc(-c4ccccc4)cc3)n2)c1 | i
CCc1ccc(N2CC(c3noc(-c4ccc5c(c4)OCO5)n3)CC2=O)cc1 (centres undefined) | 32µM*
CC1CCc2sc(C(=O)N3CCN(c4ncccn4)CC3)cc2C1 (centres undefined) | i
CC1C(=O)N2CCCc3cc(S(=O)(=O)N4CCc5ccccc54)cc1c32 (centres undefined) | i
O=C(Cn1nc(N2CCN(c3ccccc3)CC2)ccc1=O)NC1CCCC1 | i
O=C(NC1CCCCCC1)c1cnn2c(C(F)(F)F)cc(-c3ccco3)nc12 | i
Cc1ccc([C@H]2C[C@@H](O)[C@@H](O)[C@@H]2NC(=O)C2CCOCC2)cc1 | i
COc1ccccc1-c1cc2c(nc1-c1ccccc1)nc(C(=O)NCCN(C)C)n2C | 32µM*
O=C(NCc1cccnc1)c1nc(-c2ccc(Cl)nc2)c2ccccn12 | 89µM*
CNC(=O)C(C)Sc1nc(-c2ccccc2)c(-c2ccccc2)o1 (centres undefined) | i
COc1cc(OC)cc(-c2cc3nc(C)c(CCC(=O)Nc4ccc(C(C)=O)cc4)c(C)n3n2)c1 | i
CC(=O)N1C[C@@H](C(=O)NCCc2cccs2)[C@H](c2nc(C)no2)C1 | i
CCOc1ccc(CC(=O)N2CCC[C@H]2c2nc(-c3ccc(OC)c(OC)c3)no2)cc1 | i
COc1ccc(NC(=O)C(=O)c2c(C)n(C)c3ccccc23)cc1 | i
CCNC(=O)CN1CCN(C(=O)C2CCN(c3nc4ccccc4o3)CC2)CC1 | i
O=C(Nc1ccc(Cl)cc1)NC1CCN(c2nc3ncccc3o2)CC1 | i
O=C(COc1ncnc2ccccc12)Nc1ccc(Oc2ccccc2)cc1 | i
NC(=O)c1ccc(CNC(=O)c2ccc(C(F)(F)F)cc2)cc1 | i

From PubChem BioAssay
